# Results published in PubChem BioAssay (NCI).
# Compounds without any hit were thinned out: in the full panel of roughly 83,000, 20% have a hit.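 How to read the values: 0–100, growth inhibition (40 = 60% inhibited); 0, no net growth; -100 to 0, cell death (-40 = 40% of starting cells died; -100 = all dead).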 A number with no mark means an inactive call. Calls of active or inactive are those of the source. How the source made its calls: active means growth percent below 10; inactive means the rest.
# Columns and labels:
# Assay in all cases: NCI-60 one-dose screen, 48 h (100 = growth as untreated, 0 = no growth, -100 = all killed)
# Settings in all cases: 10 µM unless noted
# DU-145 prostate = test system: DU-145 prostate
# K-562 leukemia = test system: K-562 leukemia
# MALME-3M melanoma = test system: MALME-3M melanoma
# MDA-MB-231 breast = test system: MDA-MB-231 breast
# RXF 393 renal = test system: RXF 393 renal
# SF-268 CNS = test system: SF-268 CNS
# SF-295 CNS = test system: SF-295 CNS
# SF-539 CNS = test system: SF-539 CNS
# UACC-257 melanoma = test system: UACC-257 melanoma
# M14 melanoma = test system: M14 melanoma
# HCT-15 colon = test system: HCT-15 colon
# HT29 colon = test system: HT29 colon
# SNB-75 CNS = test system: SNB-75 CNS
# SNB-19 CNS = test system: SNB-19 CNS
# U251 CNS = test system: U251 CNS
# PC-3 prostate = test system: PC-3 prostate
# SK-MEL-5 melanoma = test system: SK-MEL-5 melanoma
# UACC-62 melanoma = test system: UACC-62 melanoma
# LOX IMVI melanoma = test system: LOX IMVI melanoma
# SK-MEL-28 melanoma = test system: SK-MEL-28 melanoma
Structure (SMILES),growth (DU-145 prostate),growth (K-562 leukemia),growth (MALME-3M melanoma),growth (MDA-MB-231 breast),growth (RXF 393 renal),growth (SF-268 CNS),growth (SF-295 CNS),growth (SF-539 CNS),growth (UACC-257 melanoma),growth (M14 melanoma),growth (HCT-15 colon),growth (HT29 colon),growth (SNB-75 CNS),growth (SNB-19 CNS),growth (U251 CNS),growth (PC-3 prostate),growth (SK-MEL-5 melanoma),growth (UACC-62 melanoma),growth (LOX IMVI melanoma),growth (SK-MEL-28 melanoma)
COc1ccc(-c2nn(C(=O)c3cc(OC)c(OC)c(OC)c3)c3cc(N)ccc23)cc1,10.1%,8.96% (active),68.2%,29.9%,14.6%,27.4%,7.45% (active),-24% (active),86.4%,24.4%,4.67% (active),0.136% (active),39.6%,34%,12.3%,25.8%,-15.8% (active),42.5%,26.3%,45.1%
COc1cc(CCCO)c(OC)c(OC)c1OC,109%,104%,100%,109%,108%,101%,106%,97.1%,103%,110%,110%,108%,86.9%,96.1%,101%,106%,109%,94.8%,98.1%,109%
COc1cccc(-c2nc(-c3ccc(NS(=O)(=O)c4ccccc4)cc3)[nH]c2-c2ccnc(Br)c2)c1,44.3%,5.37% (active),40.2%,30.1%,-24.5% (active),31.4%,3.83% (active),36.6%,48.7%,27.1%,3.93% (active),32.8%,15%,39.8%,35.4%,15.1%,41.7%,14.8%,4.69% (active),25.6%
O=C(O)C(c1ccccc1)N1C(=O)CSC1=S (stereo not given),107%,103%,107%,108%,108%,94.4%,104%,100%,101%,100%,103%,106%,72.8%,102%,96.4%,101%,102%,97.7%,97.2%,99.5%
O=CN(SSN(C=O)C1CCCCC1)C1CCCCC1,115%,52.3%,73.9%,102%,12.4%,103%,105%,102%,124%,92.7%,109%,108%,109%,99.9%,109%,103%,119%,85.5%,96.8%,116%
Cc1ccc(C(CC(=O)O)c2c(C)[nH][nH]c2=O)cc1 (stereo not given),106%,90.8%,99.4%,-33.1% (active),102%,94.9%,102%,97%,104%,96.7%,103%,113%,92.9%,98.5%,96.4%,105%,102%,96.1%,95.5%,110%
CN(C)CCCNc1nc2ccccc2c2c(=O)c3cc(F)ccc3sc12,26.2%,-27% (active),81.6%,-29.6% (active),48.4%,52.5%,78.2%,27.3%,84.9%,-64.1% (active),17.7%,4.32% (active),65.6%,68.4%,28.5%,50.2%,72.6%,-53.8% (active),-95% (active),-42.4% (active)
CC([C@H]1CCC2C3CCC4C[C@@H](NC=O)CC[C@]4(C)C3CC[C@@]21C)N(C)C (stereo not given in full),34.1%,-39.8% (active),-57.6% (active),-13.9% (active),-51.2% (active),-70% (active),-38.8% (active),-78.4% (active),-48.3% (active),-48.8% (active),-59.7% (active),-49.4% (active),-1.26% (active),44.6%,4.82% (active),5.08% (active),-96.7% (active),-51.3% (active),-58.7% (active),-94.2% (active)
Cc1cc(-c2cc(C)c(N)cc2C)c(C)cc1N,121%,54.7%,84.2%,82.8%,111%,95.9%,84.1%,97.5%,90.5%,65.6%,73%,99%,101%,85.2%,71.8%,80.5%,81.6%,75.8%,75.6%,89.3%
CC(C)C(=O)Nc1ccc(-c2nc(-c3cccc(OCCN4CCOCC4)c3)c(-c3ccnc(Br)c3)[nH]2)cc1,71.5%,2.82% (active),33.6%,57.6%,-35.3% (active),60.3%,-57.7% (active),24.3%,56.6%,59.7%,20.1%,16.9%,-4.1% (active),51.4%,25%,40.7%,45.8%,33.5%,27.7%,43.9%
CCOC(=O)NCCc1ccccc1,118%,91.4%,110%,116%,115%,114%,98.3%,111%,100%,110%,118%,102%,78.7%,103%,108%,101%,111%,88.8%,93.9%,118%
NC1CCN(c2nc(Nc3cccc(C(F)(F)F)c3)c3c(=O)[nH]ccc3n2)CC1,7.32% (active),-48.7% (active),-64.1% (active),-62% (active),-93.6% (active),-46.2% (active),-56.7% (active),-96.5% (active),-74.6% (active),-95.2% (active),-80% (active),-16.3% (active),-76.8% (active),-14.3% (active),-82.1% (active),19.3%,-96.2% (active),-80.4% (active),-94.2% (active),-85.4% (active)
COc1ccc(C2C(N)=NNC2c2cccc(O)c2)cc1 (stereo not given),125%,89%,88.5%,104%,97.2%,99.4%,92.1%,95.4%,107%,104%,102%,104%,84.7%,81.3%,93.6%,95.6%,101%,91.2%,97.7%,108%
Nc1nc(-c2cccc3ccccc23)cc2ccccc12,7.32% (active),-43.8% (active),82.2%,20.7%,-4.3% (active),23.7%,-50.2% (active),-35.9% (active),56.6%,-29.5% (active),3.98% (active),1.11% (active),7.16% (active),12%,16.3%,20.5%,11%,23.5%,20.9%,48.2%
NCCCNc1nc2ccc(Cl)cc2c2c(=O)c3cc(F)ccc3sc12,24.4%,-38.7% (active),103%,3.44% (active),62.3%,53.2%,103%,70.7%,98.3%,55%,47.9%,-12.1% (active),54.2%,77.1%,38.1%,58.2%,94.3%,97.4%,-62.3% (active),103%
COc1cc(C(=O)/C=C/c2c(Cl)nc3sccn23)cc(OC)c1OC,83.8%,37.6%,91.9%,77.2%,79.5%,77.8%,112%,86.5%,71.3%,79.4%,59.4%,67.5%,70.9%,83%,77.4%,70.5%,86.4%,78.7%,63.8%,93.6%
